# According to the supplement of paper PMC3545927:
# The list shows a part of the results. How many sequences the whole screen found active is unknown.
# B1: FS-2117 (peptide)
# chain: CAYPKRSAGEAGNASASA
# B2: FS-426 (peptide)
# chain: CAGFLRKRREAGNASASA
# B3: FS-896 (peptide)
# chain: CAWQRRQRRGAGNASASA
# B4: FS-1022 (peptide)
# chain: CAKWLRFIRGAGNASASA
# B5: FS-1136 (peptide)
# chain: CALNNRQIRGAGNASASA
# B6: FS-465 (peptide)
# chain: CANCLRQRRGAGNASASA
# B7: FS-1094 (peptide)
# chain: CATKNRQRRGAGNASASA
# B8: FS-981 (peptide)
# chain: CADGNRQVRGAGNASASA
# B9: FS-1050 (peptide)
# chain: CAPPRRQRRGAGNASASA
# B10: HC2146 (peptide)
# chain: CAMVVTSTWVAGNASASA
# B11: HC825 (peptide)
# chain: CAIGTVLDQAAGNASASA
# B12: FS-2289 (peptide)
# chain: CARQKRDPAFAGNASASA
# B13: FS-2778 (peptide)
# chain: CARRKRDWVIAGNASASA
# B14: FS-2812 (peptide)
# chain: CARSKRRWVIAGNASASA
# B15: FS-2749 (peptide)
# chain: CARQKKGVVPAGNASASA
# B16: FS-2751 (peptide)
# chain: CARQKRDWIWAGNASASA
# B17: FS-2211 (peptide)
# chain: CARHKRQSGVAGNASASA
# B18: FS-2169 (peptide)
# chain: CARQKRGWMWAGNASASA
# B19: HC1509 (peptide)
# chain: CARRCRASGVAGNASASA
# B20: FS-3255 (peptide)
# chain: CARHKRLSYQAGNASASA
# B21: HC2280 (peptide)
# chain: CACLEVVTSTAGNASASA
# B22: HC1625 (peptide)
# chain: CAARLLARGGAGNASASA
# B23: HC1029 (peptide)
# chain: CAQTASRQAEAGNASASA
# B24: HC801 (peptide)
# chain: CAGVRTITTGAGNASASA
# B25: HC2524 (peptide)
# chain: CASTPCSIHLAGNASASA
# B26: HC1843 (peptide)
# chain: CATAPCSGSWAGNASASA
# B27: FS-2755 (peptide)
# chain: CARQKRLFCRAGNASASA
# B28: FU6 (peptide)
# chain: CARQKRFVLSAGNASASA
# B29: FS-2113 (peptide)
# chain: CARYSRGVLSAGNASASA
# B30: FS-2750 (peptide)
# chain: CARQKRDTTHAGNASASA
# B31: FS-2444 (peptide)
# chain: CARQKRFVLSAGNASASA
# B32: FS-2586 (peptide)
# chain: CARQKRDWVIAGNASASA
# B33: FS-1822 (peptide)
# chain: CARHERDAGVAGNASASA
# B34: FS-2677 (peptide)
# chain: CARHKRDWVVAGNASASA
# B35: HC1644 (peptide)
# chain: CALSGWFTAGAGNASASA
# B36: HC303 (peptide)
# chain: CAFLVGQLFTAGNASASA
# B37: HC875 (peptide)
# chain: CASGDVVVVAAGNASASA
# B38: HC1729 (peptide)
# chain: CAMEECSYHLAGNASASA
# B39: TR10 (peptide)
# chain: CAAPRSSMSNAGNASASA
# B40: FS-3033 (peptide)
# chain: CARQKKADEPAGNASASA
# B41: FS-2506 (peptide)
# chain: CARQKRDANSAGNASASA
# B42: HC936 (peptide)
# chain: CACQDHLEFWAGNASASA
# B43: FS-446 (peptide)
# chain: CAKDGRRRKSAGNASASA
# B44: FS-129 (peptide)
# chain: CAGVGRVLRSAGNASASA
# B45: FS-1020 (peptide)
# chain: CAKPRRRRKSAGNASASA
# B46: FS-1019 (peptide)
# chain: CAKPRRILRSAGNASASA
# Target: furin, P09958
# Experiment: furin cleavage Z-score vs untreated control; higher = more cleavage, active = 3.5 or more, inactive = 1 or less, 8 variable residues between constant flanks
# Description: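 Multiplexed peptide-cDNA fusion cleavage assay. 8-mer variable peptides flanked by constant Cys-Ala (N-term) and Ala-Gly-Asn-Ala-Ser-Ala-Ser-Ala (C-term) and conjugated to a cDNA oligonucleotide were bead-immobilised via the N-terminus. They were treated with purified furin at a 1:10 enzyme:substrate ratio in 50 mM HEPES pH 7.5, 1 mM CaCl2, 100 mM NaCl for 7.5, 15 or 30 min. Released cDNA was counted by next-generation sequencing, and log counts versus no-furin controls were lowess-adjusted and converted to robust Z-scores.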
# Chain of furin, P09958 (P09958 whole entry): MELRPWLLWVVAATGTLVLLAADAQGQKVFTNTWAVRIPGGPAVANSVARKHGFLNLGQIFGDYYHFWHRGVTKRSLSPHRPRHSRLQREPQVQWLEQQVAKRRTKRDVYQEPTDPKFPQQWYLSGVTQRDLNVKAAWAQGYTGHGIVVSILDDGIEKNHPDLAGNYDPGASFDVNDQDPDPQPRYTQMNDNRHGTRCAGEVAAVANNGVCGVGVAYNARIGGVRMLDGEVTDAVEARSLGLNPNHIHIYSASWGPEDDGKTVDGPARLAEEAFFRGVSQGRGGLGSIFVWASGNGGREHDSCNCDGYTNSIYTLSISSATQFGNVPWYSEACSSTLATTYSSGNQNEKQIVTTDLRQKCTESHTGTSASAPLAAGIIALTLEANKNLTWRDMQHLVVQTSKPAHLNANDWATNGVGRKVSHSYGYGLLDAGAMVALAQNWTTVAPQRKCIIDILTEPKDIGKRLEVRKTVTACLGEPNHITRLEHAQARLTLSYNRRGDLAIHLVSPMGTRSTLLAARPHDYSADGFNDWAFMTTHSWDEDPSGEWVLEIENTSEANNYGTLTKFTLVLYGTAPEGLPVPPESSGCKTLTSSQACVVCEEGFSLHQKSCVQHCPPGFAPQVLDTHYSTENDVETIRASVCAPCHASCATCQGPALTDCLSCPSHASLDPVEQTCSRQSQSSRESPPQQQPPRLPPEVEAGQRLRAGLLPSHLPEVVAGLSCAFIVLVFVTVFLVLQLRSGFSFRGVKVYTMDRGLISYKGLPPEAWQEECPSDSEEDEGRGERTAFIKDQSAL
Sequence,furin cleavage Z-score (7.5 min),furin cleavage Z-score (15 min),furin cleavage Z-score (30 min)
B1,-0.54 (inactive),-0.564 (inactive),0.202 (inactive)
B2,11.1 (active),11.2 (active),8.58 (active)
B3,6 (active),6.49 (active),5.96 (active)
B4,2.09,0.354 (inactive),3.09
B5,3.62 (active),5.07 (active),5.04 (active)
B6,-0.759 (inactive),-0.337 (inactive),-0.511 (inactive)
B7,6.87 (active),7.34 (active),5.71 (active)
B8,0.00638 (inactive),-1.04 (inactive),0.17 (inactive)
B9,0.924 (inactive),0.828 (inactive),1.23
B10,-1.12 (inactive),-1.84 (inactive),-2.22 (inactive)
B11,-1.51 (inactive),-1.57 (inactive),-0.129 (inactive)
B12,2.9,3.65 (active),5.36 (active)
B13,3.18,5.46 (active),8.57 (active)
B14,-0.553 (inactive),-0.688 (inactive),0.146 (inactive)
B15,0.952 (inactive),-0.837 (inactive),-1.72 (inactive)
B16,3.51 (active),5.26 (active),8.38 (active)
B17,5.97 (active),7.29 (active),6.66 (active)
B18,-0.547 (inactive),2.65,3
B19,-1.17 (inactive),-0.493 (inactive),-0.69 (inactive)
B20,-1.36 (inactive),-0.609 (inactive),1.23
B21,-1.07 (inactive),-0.98 (inactive),0.458 (inactive)
B22,-1.06 (inactive),-1.7 (inactive),-0.871 (inactive)
B23,1.23,0.0169 (inactive),-0.455 (inactive)

Sequence,furin cleavage Z-score (7.5 min),furin cleavage Z-score (15 min),furin cleavage Z-score (30 min)
B24,0.457 (inactive),-0.157 (inactive),-1.39 (inactive)
B25,-0.158 (inactive),0.385 (inactive),1.12
B26,-0.496 (inactive),-0.615 (inactive),-1.22 (inactive)
B27,-1.26 (inactive),0.165 (inactive),0.958 (inactive)
B28,5.85 (active),4.21 (active),6.95 (active)
B29,0.374 (inactive),0.104 (inactive),0.696 (inactive)
B30,12.5 (active),13.1 (active),9.68 (active)
B31,4.98 (active),5.66 (active),7.27 (active)
B32,2.07,4.34 (active),6.74 (active)
B33,0.322 (inactive),0.612 (inactive),-0.236 (inactive)
B34,4.03 (active),1.73,8.28 (active)
B35,-0.277 (inactive),-0.506 (inactive),-1.36 (inactive)
B36,-0.568 (inactive),-0.266 (inactive),0.343 (inactive)
B37,-0.568 (inactive),-1.7 (inactive),1.07
B38,-0.21 (inactive),-0.538 (inactive),-0.509 (inactive)
B39,-0.848 (inactive),-0.0583 (inactive),-0.668 (inactive)
B40,-0.414 (inactive),0.374 (inactive),-1.07 (inactive)
B41,10.9 (active),12 (active),11.1 (active)
B42,-1.02 (inactive),-2.52 (inactive),-2.85 (inactive)
B43,0.703 (inactive),2.31,0.747 (inactive)
B44,7 (active),7.17 (active),7.2 (active)
B45,5.69 (active),7.66 (active),7.17 (active)
B46,6.74 (active),4.42 (active),5.71 (active)
